Reference: PubChem BioAssay (NCI)
Compounds without any hit were thinned out: in the full panel of roughly 79,000, 15% have a hit. A number with no mark means an inactive call. Active and inactive are the calls of the source. Cut-off read from the data, not from the text of the source: active = growth inhibition above about 70%; inactive = the rest.

Experiments:
[1] = NCI Yeast Anticancer Drug Screen. Data for the rad50 strain (AID 155);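 note: 0% = growth of vehicle-only cultures of the same strain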; settings: S. cerevisiae rad50 strain growth inhibition, active compounds read high
Procedure, shortened: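 DNA repair mutant yeast, compound exposure, growth read-out; inhibition is taken relative to vehicle.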

[2] = NCI Yeast Anticancer Drug Screen. Data for the mec2-1 strain (AID 157); settings: S. cerevisiae mec2-1 strain, active compounds read high
Procedure, shortened: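 Strain: mec2-1 (DNA repair/cell cycle alteration). Compound exposure, then growth measured; inhibition expressed relative to vehicle.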

[3] = NCI Yeast Anticancer Drug Screen. Data for the sgs1 mgt1 strain (AID 161);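 note: 0% = growth of cultures given vehicle only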; settings: S. cerevisiae sgs1 mgt1 strain, active compounds read high
Procedure, shortened: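 Genetically altered yeast, compound exposure, growth inhibition relative to vehicle.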

[4] = NCI Yeast Anticancer Drug Screen. Data for the cln2 rad14 strain (AID 165);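 note: 0% = growth equal to vehicle treated cultures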; settings: S. cerevisiae cln2 rad14 strain, active compounds read high
Procedure, shortened: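 Compounds are applied to the cln2 rad14 yeast strain, and growth is then compared with that of vehicle-treated cultures to give inhibition.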

[5] = NCI Yeast Anticancer Drug Screen. Data for the bub3 strain (AID 167); settings: S. cerevisiae bub3 mutant strain, active compounds read high
Procedure, shortened: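 In this screen, a yeast mutant lacking normal mitotic checkpoint function is challenged with compound. Relative growth versus vehicle gives the inhibition value.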

[6] = NCI Yeast Anticancer Drug Screen. Data for the mlh1 rad18 strain (AID 175); settings: S. cerevisiae mlh1 rad18 strain growth inhibition, active compounds read high
Procedure, shortened: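 Read-out is yeast growth inhibition, calculated against vehicle-only controls. The compound was applied to a strain engineered with DNA damage repair alterations.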

[7] = at 5.0 µM (retest, dose inferred, filed as 0.5)
[8] = at 50.0 µM (retest, dose inferred, filed as 5.0)

| Compound | growth inhibition [1, 7] | growth inhibition [1, 8] | growth inhibition ([1]; at 50.0 µM) | growth inhibition [2, 7] | growth inhibition [2, 8] | growth inhibition ([2]; at 50.0 µM) | growth inhibition [3, 7] | growth inhibition [3, 8] | growth inhibition ([3]; at 50.0 µM) | growth inhibition [4, 7] | growth inhibition [4, 8] | growth inhibition ([4]; at 50.0 µM) | growth inhibition [5, 7] | growth inhibition [5, 8] | growth inhibition ([5]; at 50.0 µM) | growth inhibition [6, 7] | growth inhibition [6, 8] | growth inhibition ([6]; at 50.0 µM) |
| --- | --- | --- | --- | --- | --- | --- | --- | --- | --- | --- | --- | --- | --- | --- | --- | --- | --- | --- |
| C=CCc1cc(Cl)ccc1OC(=O)N(C)C | 5% | -2% | -7.75% | 5% | -4% | 3.45% | 5% | -2% | -6.55% | 6% | -1% | -19.3% | 0% | -21% | -11.8% | 0% | -1% | 31.8% |
| NC(=S)C1=C(N)Oc2c(c(=O)oc3ccccc23)C1c1ccc(Br)cc1 (stereo not given) | -7% | 66% | 20.1% | 10% | 73% (active) | 53.7% | 10% | 76% (active) | 57.9% | 16% | 85% (active) | 21.4% | 7% | 90% (active) | 62.6% | -2% | 91% (active) | 62.5% |
| [I][Hg][CH2]C1OCCOC1[CH2][Hg][I] (stereo not given) | 1% | 3% | 99.5% (active) | -39% | 2% | 99.7% (active) | -1% | 2% | 99.5% (active) | -2% | 4% | 99.2% (active) | -8% | -6% | 99.5% (active) | -1% | 3% | 99.2% (active) |
| Oc1c(O)c(Br)c(Br)c(Br)c1Br | 97% (active) | 98% (active) | 91.2% (active) | 99% (active) | 99% (active) | 93.5% (active) | 99% (active) | 99% (active) | 93.5% (active) | 98% (active) | 99% (active) | 93% (active) | 98% (active) | 98% (active) | 91.8% (active) | 98% (active) | 99% (active) | 91.8% (active) |
| O=[N+]([O-])c1ccc(N(CCO)CCO)c2c1no[n+]2[O-] | 39% | 92% (active) | 81.4% (active) | 25% | 70% (active) | 54.4% | 35% | 83% (active) | 69.2% | 8% | 44% | 44.3% | 4% | 40% | 61.5% | 42% | 90% (active) | 78.8% (active) |
| N#CC(C#N)=Cc1ccc(Cl)o1 | 2% | 54% | 59.6% | 4% | 47% | 50% | 2% | 24% | 61.8% | -6% | 26% | 42.4% | -2% | 35% | 45% | 1% | 29% | 82.8% (active) |
| C[PH+](C)C.C[PH+](C)C.[Au] | 36% | 70% (active) | 85.7% (active) | 30% | 89% (active) | 91.8% (active) | 59% | 82% (active) | 91% (active) | 18% | 32% | 88% (active) | 27% | 57% | 89.5% (active) | 68% | 91% (active) | 89% (active) |
| O=C(C[n+]1ccccc1)C1CCc2ccccc2C1 (stereo not given) | -3% | -4% | 9.25% | 0% | -2% | 5.7% | -1% | 0% | -1.5% | 0% | -5% | 39% | -2% | -3% | -21.1% | -6% | -6% | 3.2% |
| CC12C(=O)C=CCC1=CCC1C2CCC2(O)C(=O)OC3(C)C4CC5(C)C(COC16OC23C5C6=O)C(=O)O4 (stereo not given) | 11% | 51% | 78.8% (active) | 24% | 35% | 55.7% | 19% | 31% | 54.4% | 3% | 18% | 30.4% | 14% | 56% | 69.6% | 32% | 64% | 62.5% |
| CCC[CH2][Pb]([CH2]CCC)([CH2]CCC)[n]1ccnc1 | 99% (active) | 99% (active) | 90.2% (active) | 99% (active) | 99% (active) | 92.7% (active) | 98% (active) | 98% (active) | 93.7% (active) | 97% (active) | 99% (active) | 91.6% (active) | 99% (active) | 93% (active) | 92.2% (active) | 99% (active) | 99% (active) | 91% (active) |
